From the supplement of paper PMC12067926

Assays:
Assay in all cases: relative growth (AUC of 72 h growth curve relative to DMSO control, dAUC) (ratio); higher = more growth (less inhibition), active = hit call of the paper
Details in all cases: 20 µM;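 active = growth AUC significantly below the DMSO wells by Dunnett test; inactive = the rest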
Community 7 = test system: Community 7
Outline: (§1)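 Whole sediment communities and bacterial isolates from Icelandic stream sediments and Silwood Park soil were brought to carrying capacity in Luria–Bertani medium. They were then diluted 1:100 into 96-well plates with each chemical at 20 µM in 1% DMSO, and A600 was recorded every hour for 72 h. The area under each growth curve, integrated by spline, was averaged across three biological replicates. This figure, divided by the mean of the DMSO controls, gives relative growth (dAUC).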

Community 8 = test system: Community 8
Outline: as §1

Community 9 = test system: Community 9
Outline: as §1

[1] = test system: Flavobacterium 1 (Flavobacterium glaciei)
Outline: as §1

[2] = test system: Flavobacterium 2 (Flavobacterium succinicans)
Outline: as §1

[3] = test system: Hymenobacter 1 (Hymenobacter glaciei)
Outline: as §1

[4] = test system: Microbacterium 1 (Microbacterium arborescens)
Outline: as §1

[5] = test system: Neobacillus 1 (Neobacillus soli)
Outline: as §1

[6] = test system: Oryzobacter 1 (Oryzobacter terrae)
Outline: as §1

[7] = test system: Paenibacillus 1 (Paenibacillus castaneae)
Outline: as §1

[8] = test system: Prolinoborus 1 (Prolinoborus fasciculus)
Outline: as §1

[9] = test system: Pseudomonas 1 (Pseudomonas baetica)
Outline: as §1

[10] = test system: Pseudomonas 2 (Pseudomonas vancouverensis)
Outline: as §1

[11] = test system: Pseudomonas 3 (Pseudomonas mandelii)
Outline: as §1

[12] = test system: Pseudomonas 4 (Pseudomonas peli)
Outline: as §1

[13] = test system: Pseudomonas 5 (Pseudomonas baetica)
Outline: as §1

[14] = test system: Pseudomonas 6 (Pseudomonas sp.)
Outline: as §1

[15] = test system: Rhizobium 1 (Rhizobium herbae)
Outline: as §1

[16] = test system: Serratia 1 (Serratia sp. 2015-2462-01)
Outline: as §1

[17] = test system: Sphingomonas 2 (Sphingomonas sp.)
Outline: as §1

Measured: relative growth

O=[N+]([O-])c1cc(C(F)(F)F)c(Cl)c([N+](=O)[O-])c1Nc1ncc(C(F)(F)F)cc1Cl
active: Community 9 0.34 | [1] 0.0154 | [2] 0.00437 | [3] 0.0968 | [5] 0.169 | [6] 0.00855 | [7] 0.00404 | [8] 0.66 | [10] 0.795 | [11] 0.00358 | [12] 0.498 | [13] 0.595 | [14] 0.258 | [15] 0.109 | [16] 0.004 | [17] 0.0215
inactive: Community 7 0.794 | Community 8 0.921 | [4] 0.928 | [9] 0.775

N#CC(CCc1ccc(Cl)cc1)(Cn1cncn1)c1ccccc1 (stereo not given)
inactive: Community 7 0.96 | Community 8 0.951 | Community 9 0.939 | [1] 0.846 | [2] 0.856 | [3] 0.861 | [4] 0.909 | [5] 0.905 | [6] 1.02 | [7] 0.947 | [8] 0.902 | [9] 0.999 | [10] 0.921 | [11] 0.992 | [12] 0.934 | [13] 0.932 | [14] 0.909 | [15] 0.947 | [16] 0.921 | [17] 1.08

CNC(=O)ON=C(C)SC
inactive: Community 7 0.999 | Community 8 0.942 | Community 9 1.04 | [1] 1.03 | [2] 1.03 | [3] 1.07 | [4] 0.999 | [5] 1.01 | [6] 0.947 | [7] 1.07 | [8] 0.938 | [9] 0.876 | [10] 0.956 | [11] 0.999 | [12] 0.946 | [13] 1.02 | [14] 0.936 | [15] 1.06 | [16] 0.936 | [17] 0.978

Cc1cc(C)c(C2=C(OC(=O)CC(C)(C)C)C3(CCCC3)OC2=O)c(C)c1
active: [1] 0.346
inactive: Community 7 0.932 | Community 8 1.08 | Community 9 1.03 | [2] 0.981 | [3] 0.896 | [4] 1.02 | [5] 1.01 | [6] 1.16 | [7] 0.994 | [8] 0.977 | [9] 1.1 | [10] 1.12 | [11] 1.09 | [12] 1 | [13] 1.03 | [14] 1.2 | [15] 0.937 | [16] 1.03 | [17] 1.01

CC1(C)C(C=C(Cl)Cl)C1C(=O)OC(C#N)c1cccc(Oc2ccccc2)c1 (stereo not given)
inactive: Community 7 0.963 | Community 8 1.08 | Community 9 1.12 | [1] 0.979 | [2] 1.05 | [3] 1.08 | [4] 1.03 | [5] 1.02 | [6] 1.07 | [7] 1 | [8] 0.983 | [9] 0.942 | [10] 1.06 | [11] 1.06 | [12] 1.04 | [13] 1.02 | [14] 1 | [15] 1.15 | [16] 1.01 | [17] 1.03

CC[C@H]1CCC[C@H](O[C@H]2CC[C@H](N(C)C)[C@@H](C)O2)[C@@H](C)C(=O)C2=C[C@@H]3[C@@H](C=C(C)[C@@H]4C[C@@H](O[C@@H]5O[C@@H](C)[C@H](OC)[C@@H](OC)[C@H]5OC)C[C@@H]34)[C@@H]2CC(=O)O1.CC[C@H]1CCC[C@H](O[C@H]2CC[C@H](N(C)C)[C@@H](C)O2)[C@@H](C)C(=O)C2=C[C@H]3[C@@H]4C[C@H](O[C@@H]5O[C@@H](C)[C@H](OC)[C@@H](OC)[C@H]5OC)C[C@H]4C=C[C@H]3C2CC(=O)O1
inactive: Community 7 1.36 | Community 8 0.95 | Community 9 0.711 | [1] 0.859 | [2] 0.951 | [3] 1.06 | [4] 0.985 | [5] 0.965 | [6] 1.14 | [7] 0.832 | [8] 0.832 | [9] 1.14 | [10] 0.981 | [11] 1.04 | [12] 1.05 | [13] 1.06 | [14] 1.01 | [15] 0.89 | [16] 1.1 | [17] 1

COP(=S)(OC)SCN1C(=O)c2ccccc2C1=O
inactive: Community 7 1.04 | Community 8 1.02 | Community 9 1.04 | [1] 0.982 | [2] 0.975 | [3] 1.02 | [4] 0.992 | [5] 1.03 | [6] 0.954 | [7] 1.06 | [8] 1.08 | [9] 0.986 | [10] 0.981 | [11] 0.971 | [12] 0.962 | [13] 1.03 | [14] 1.12 | [15] 0.943 | [16] 0.972 | [17] 1.01

CCOC(=O)OC1=C(c2cc(C)ccc2C)C(=O)N[C@]12CC[C@@H](OC)CC2
inactive: Community 7 1.03 | Community 8 0.995 | Community 9 1.03 | [1] 1.08 | [2] 1.05 | [3] 0.987 | [4] 1.01 | [5] 1.09 | [6] 1.05 | [7] 1.01 | [8] 1 | [9] 1.11 | [10] 0.998 | [11] 1.02 | [12] 1.02 | [13] 0.981 | [14] 1.09 | [15] 0.952 | [16] 0.987 | [17] 1.04

CC1COC(Cn2cncn2)(c2ccc(Oc3ccc(Cl)cc3)cc2Cl)O1 (stereo not given)
inactive: Community 7 1.02 | Community 8 1.01 | Community 9 1.21 | [2] 0.988 | [3] 0.956 | [4] 0.936 | [5] 1.08 | [6] 1.16 | [7] 0.872 | [8] 1.04 | [9] 1.06 | [10] 0.99 | [11] 1.06 | [12] 1.01 | [13] 1.03 | [14] 1.08 | [15] 0.952 | [16] 1.01 | [17] 1.06
active: [1] 0.367

CNC(=O)Oc1cccc2ccccc12
inactive: Community 7 0.845 | Community 8 1.06 | Community 9 0.967 | [1] 1.09 | [2] 1.01 | [3] 1.03 | [4] 1.02 | [5] 1.04 | [6] 0.972 | [7] 1 | [8] 1 | [9] 0.973 | [10] 1.04 | [11] 0.996 | [12] 1.01 | [13] 1.04 | [14] 1.12 | [15] 0.906 | [16] 0.932 | [17] 0.986

O=C(NC(=O)c1c(F)cccc1F)Nc1ccc(Cl)cc1
inactive: Community 7 0.985 | Community 8 1.06 | Community 9 1.05 | [1] 0.844 | [2] 0.949 | [3] 0.917 | [4] 1.03 | [5] 0.942 | [6] 1.04 | [7] 0.957 | [8] 0.965 | [9] 1.06 | [10] 1.01 | [11] 1.04 | [12] 1.02 | [13] 1.01 | [14] 1.05 | [15] 1.06 | [16] 0.988 | [17] 1.02

COP(=O)(NC(C)=O)SC (stereo not given)
inactive: Community 7 0.831 | Community 8 0.99 | Community 9 1.03 | [1] 1.06 | [2] 0.982 | [3] 1 | [4] 1.01 | [5] 1.01 | [6] 1.04 | [7] 0.959 | [8] 1.03 | [9] 1.07 | [10] 1.02 | [11] 1.08 | [12] 1.02 | [13] 1.02 | [14] 1.14 | [15] 0.999 | [16] 0.992 | [17] 0.94

CC(C)OC(=O)C(C(=O)OC(C)C)=C1SCCS1
inactive: Community 7 1.15 | Community 8 1 | Community 9 0.964 | [1] 0.993 | [2] 0.947 | [3] 1.09 | [4] 1.02 | [5] 1.01 | [6] 1.12 | [7] 0.965 | [8] 0.947 | [9] 1.16 | [10] 0.995 | [11] 1.04 | [12] 0.947 | [13] 1.03 | [14] 1.09 | [15] 0.897 | [16] 0.96 | [17] 1.1
